Holding throughout (assay): NCI-60 one-dose screen, 48 h (100 = growth as untreated, 0 = no growth, -100 = all killed)
What all share (settings): 10 µM unless noted

Assay [1] concerns DU-145 prostate.
The test system of assay [2] is MALME-3M melanoma.
Assay [3] deals with MDA-MB-231 breast.
In assay [4] the test system is RXF 393 renal.
Assay [5] concerns SF-268 CNS.
The subject of assay [6] is SF-295 CNS.
Assay [7] relates to SF-539 CNS.
Assay [8] relates to UACC-257 melanoma.
Assay [9] relates to M14 melanoma.
Assay [10] relates to K-562 leukemia.

The results in this text go back to PubChem BioAssay (NCI).

This is part of a sample that, as a whole, favours compounds with a hit. Of some 83,000 tested, about 20% had one in any assay.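 Cell lines were cultured in 96-well plates, exposed to a single compound concentration, and assessed for percent growth 48 hours later.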 A number with no mark means an inactive call. Activity calls are given as the source filed them. The calls were made as follows: active = growth percent below 10; inactive = the rest.

Consider `Cc1cc2c3ccc(C)[n+](C)c3ccc2n1C`, for which the growth in [1] was 46.7%; in assay [2], 46.9%; in [3] it was 33.6%; in [4], 61.6%; in [5] it was 19%; in assay [6] it was 26.4%. Moreover, the growth in [7] was 67.5%; in [8], 32.2%; in [9], 92.7%.
Regarding `CCOC(=O)/C(O)=C(\C=N\C(=S)Nc1ccc(Cl)c(Cl)c1)C(=O)OCC`, the growth in assay [10] was 92.7%; in assay [2], 89.3%; in assay [3], 94.3%; in [4] it was 97.9%; in [5], 104%; in [6], 105%. Also, the growth in assay [7] was 73.9%; in assay [8], 98.6%; in assay [9], 93.2%.
Consider `CCOC(=O)/C(C#N)=C\c1c[nH]c2ccccc12`, for which the growth is 111% in assay [1]; 116% in assay [2]; 80.9% in [3]; 101% in assay [5]; 107% in [6]; 103% in assay [7]. Also, the growth was 105% in assay [8] and 97.1% in assay [9].
On to `C/C(O)=C(/C=N/C(=S)Nc1ccccc1)C(=O)Nc1ccccc1C`, for which the growth was 100% in assay [10]; 89.1% in assay [2]; 99.7% in [3]; 104% in assay [4]; 97.9% in assay [5]; 105% in [6]. In addition, the growth in assay [7] was 101%; in assay [8], 91.2%.
For the compound `C=CCOc1ccc(Cl)cc1Cl`, the growth in assay [10] was 5.12% (active); in [2], 113%; in assay [3] it was 91.5%; in [4] it was 132%; in [5], 104%; in assay [6], 98.2%. Besides, the growth is 96.8% in assay [7], 115% in assay [8] and 101% in assay [9].
Consider `CCCCN(C(=O)CC)c1ccccc1`, for which the growth in assay [1] was 99.7%; in assay [2], 100%; in [3], 105%; in assay [4], 115%; in assay [5], 98.6%; in assay [6], 99.8%. Also, the growth was 100% in [7], 95.5% in assay [8] and 91.8% in assay [9].
For `Clc1ccc(C(SCc2ccccc2)SCc2ccccc2)cc1`, the growth is 92.7% in assay [10]; 75.8% in assay [2]; 99.9% in [3]; 88% in [4]; 91% in assay [5]; 102% in assay [6]. Moreover, the growth in assay [7] is 97.2%; in [8] it was 88.2%; in assay [9] it was 88.2%.
With `Cc1cccc(C)c1NC(=S)/N=C\c1c(O)[nH]c(=O)[nH]c1=O`, the growth in assay [1] was 111%; in assay [3], 96.6%; in [4] it was 108%; in [5] it was 98%; in assay [6] it was 97.9%; in assay [7] it was 112%. The growth was 81.8% in [8] and 98.4% in assay [9].
On to `Cc1nc(C)c(C(=O)O)cc1C(=O)O`, for which the growth was 99.6% in [10]; 105% in [2]; 108% in assay [3]; 117% in assay [4]; 116% in [5]; 118% in assay [6]. In addition, the growth in [7] was 95%; in [8], 111%.
With `CCOc1ccc2c(c1)c(C)cc(C)[n+]2CC`, the growth is 47.2% in assay [10]; 101% in assay [2]; 91.3% in assay [3]; 96.3% in assay [4]; 95.2% in [5]; 54.3% in assay [6]. Besides, the growth was 88.7% in [7], 76% in assay [8] and 102% in assay [9].
On to `O=S(Cc1ccccc1)/C(=C/NC(=S)Nc1cc(Cl)ccc1Cl)c1ccccc1` (centres undefined), for which the growth in assay [1] was 106%; in assay [3], 100%; in assay [4] it was 103%; in assay [5] it was 93.1%; in assay [6], 103%; in [7] it was 115%. Further, the growth was 99.5% in assay [8] and 96.8% in assay [9].
As to `N#C/C(=C\c1ccc(C#N)cc1)C(=O)c1ccccc1`, the growth in assay [1] was 107%; in [2] it was 109%; in [3] it was 104%; in assay [5], 104%; in assay [6], 107%; in [7] it was 96.8%. For the same compound, the growth was 97.7% in assay [8] and 95.7% in assay [9].
Regarding `O=C(NCc1ccccc1)/C(=C/c1ccccc1)NC(=O)c1ccccc1`, the growth is 111% in assay [1]; 92.6% in [3]; 93.7% in assay [4]; 100% in [5]; 106% in assay [6]; 115% in [7]. The growth is 81.1% in assay [8] and 101% in assay [9].
Regarding `CC(=O)C1C(=O)C(=O)N(c2ccc(Cl)c(Cl)c2)C1=O` (centres undefined), the growth in assay [10] is 108%; in [2] it was 92.4%; in assay [3], 101%; in assay [4], 110%; in assay [5], 99.8%; in assay [6], 96.7%. The growth in [7] is 99.5%; in assay [8] it was 109%; in assay [9] it was 93.7%.
Take `CCOC(=O)C(COS(C)(=O)=O)(COS(C)(=O)=O)C(=O)OCC`: the growth in [10] is 101%; in assay [2], 122%; in [3], 109%; in assay [4] it was 112%; in assay [5] it was 99%; in assay [6] it was 111%. The growth in assay [7] is 112%; in assay [8], 105%; in [9], 104%.
For `CCCCn1cnc2c(=O)[nH]cnc21`, the growth in [10] is 97.7%; in [2], 158%; in [3], 98.4%; in [4], 118%; in assay [5], 110%; in [6], 100%. The growth in assay [7] is 104%; in [8], 121%; in assay [9], 103%.
Regarding `CCOP(=O)(NC(c1ccccc1)c1ccccc1)OCC`, the growth in assay [10] is 114%; in assay [2] it was 89.7%; in assay [3], 106%; in assay [4] it was 113%; in assay [5], 104%; in [6], 102%. The values for the growth in assay [7], in assay [8] and in [9] were 115%, 97.8% and 105%, respectively.
On to `CCOP(=O)(OCC)/C(=C\N1C(=O)CC(=O)NC1=S)C(=O)OC`, for which the growth in assay [10] was 103%; in assay [2], 102%; in assay [3], 93.6%; in [4], 103%; in assay [5], 101%; in assay [6] it was 102%. Besides, the growth in assay [7] is 109%; in assay [8], 101%; in assay [9], 99.2%.
Consider `O=C(c1cccc(C(=O)c2ccc3c4c(cccc24)C(=O)N(c2ccccc2)C3=O)c1)c1ccc2c3c(cccc13)C(=O)N(c1ccccc1)C2=O`, for which the growth is 89.8% in assay [10]; 101% in assay [2]; 91.1% in assay [3]; 102% in assay [4]; 97.2% in assay [5]; 103% in assay [6]. Further, the growth in [7] was 98.7%; in [8], 92%; in assay [9], 99.2%.
Consider `Cc1cccc2ccccc12`, for which the growth in assay [1] was 114%; in [2] it was 103%; in assay [3], 101%; in [4], 111%; in [5], 102%; in assay [6], 97.4%. The growth in assay [7] is 89.8%; in assay [8], 101%; in assay [9], 97.7%.
On to `COc1ccc(Br)c2c1C(=O)CC2`, for which the growth in assay [1] was 127%; in assay [2], 113%; in assay [3] it was 106%; in [5], 91.3%; in [6] it was 111%; in assay [7], 106%. In addition, the growth in [8] was 119%; in assay [9], 110%.
For the compound `OC(CCN1CCCCC1)(c1ccccc1)c1ccccc1`, the growth in assay [1] was 115%; in [2], 95.4%; in [3] it was 105%; in assay [4], 91.7%; in [5], 104%; in [6] it was 111%. The growth in [7] is 117%; in assay [8], 100%; in assay [9], 99.2%.
Regarding `Cc1ccc[n+](CCC(N)=O)c1`, the growth was 103% in [1]; 79.3% in assay [2]; 92.3% in assay [3]; 106% in assay [4]; 97.6% in assay [5]; 93.5% in assay [6]. For the same compound, the growth in assay [7] is 87.3%; in [8], 103%; in [9] it was 109%.
